Reference: PubChem BioAssay (Tox21)
Unmarked numbers belong to inactive results. A call without a number means that no potency is given here. Active and inactive are the calls of the source. Calls follow the shape of the full dose curve. Non-standard residues stand in square brackets, D forms with d. Residues, ends and D or L forms follow the SMILES beside them. *: point of attachment. Sta = CC(C)C[C@H](N)[C@@H](O)CC(=O)O; Isovaleryl = CC(C)CC(=O)*

biological target: Thyrotropin-releasing hormone receptor (Homo sapiens) (UniProt P34981); test: qHTS assay to identify small molecule agonists of the thyrotropin-releasing hormone receptor (TRHR) signaling pathway (AID 1346891); settings: TRHR-HEK293 calcium fluorescence, agonist mode; series mostly up to 57.6 µM;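 also: HEK293 cells expressing TRHR with calcium dye readout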
Sequence (P34981 whole entry, looked up): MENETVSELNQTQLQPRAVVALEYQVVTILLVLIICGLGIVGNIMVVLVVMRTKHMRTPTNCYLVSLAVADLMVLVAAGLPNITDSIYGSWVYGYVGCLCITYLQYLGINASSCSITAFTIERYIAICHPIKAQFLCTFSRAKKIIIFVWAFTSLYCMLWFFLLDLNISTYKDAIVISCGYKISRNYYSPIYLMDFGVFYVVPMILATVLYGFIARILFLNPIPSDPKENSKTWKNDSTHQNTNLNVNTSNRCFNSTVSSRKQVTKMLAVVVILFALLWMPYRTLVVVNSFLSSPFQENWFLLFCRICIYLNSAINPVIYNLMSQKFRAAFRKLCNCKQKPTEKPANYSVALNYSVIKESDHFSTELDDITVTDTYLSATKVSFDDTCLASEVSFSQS
From the text: National Center for Advancing Translational Sciences [NCATS] NIH Chemical Genomics Center [NCGC] U.S. Environmental Protection Agency [EPA] National Institutes of Environmental Health Sciences [NIEHS] National Toxicology Program [NTP] Assay overview: Thyrotropin-releasing hormone (TRH) receptor (TRHR) is a G-protein-coupled receptor which binds the tripeptide thyrotropin releasing hormone. TRHR is found in the brain and, when bound by TRH, acts (through phospholipase C) to increase intracellular inositol trisphosphate. It plays a crucial role in the anterior pituitary where it controls the synthesis and secretion of thyroid stimulating hormone and prolactin. The TRHR-Hek293 assay is a cell-based assay, and it has the potential to screen G protein-coupled receptors. A compound/drug can either activate (agonist) or suppress (antagonist) GPCRs that can be monitored by levels of intracellular calcium. Using this assay, the Tox21 10K compound library was screened to identify potential TRHR agonists.
Assay Protocol Summary: The TRHR-Hek293 cells were dispensed at 1500cells/4uL/well in 1536-well black-clear bottom plates using a Multidrop dispenser. After the assay plates were incubated at a 37 C/5% CO2 incubator for 18 hours, 4 uL of Dye-Loading Solution was added to each well. The plates were incubated at 37 C for 2 hours. For agonist mode, 23 nL of compounds dissolved in DMSO, positive controls or DMSO only was transferred to the assay plate by a pin tool. The fluorescence intensity in the plates was measured using FDSS 7000EX kinetic plate reader for 3 min at 1 sec intervals. Each test compound was measured at 15 concentrations and in triplicates.

| SMILES | Potency | activation |
| --- | --- | --- |
| CC(=O)SCC(CC(=O)c1ccc(C)cc1)C(=O)O (stereo not given) | inactive | – |
| CCC(C)c1nccnc1OC (stereo not given) | inactive | – |
| CCOC(=O)CC(C(C)=O)C(C)=O | inactive | – |
| CC(C)(C)NCC(O)COc1cccc2c1CCC(=O)N2 (stereo not given) | inactive | – |
| N[C@H]1C(O)O[C@H](CO)[C@@H](O)[C@@H]1O (stereo not given in full) | inactive | – |
| CN(C)CCC[C@@]1(c2ccc(F)cc2)OCc2cc(C#N)ccc21 | inactive | – |
| CCCCCCCCCCCCCCCC(=O)OC | – | 1.74% [at 11.8 µM] |
| CC1(C)S[C@@H]2[C@H](NC(=O)Cc3ccccc3)C(=O)N2[C@H]1C(=O)O (tested in a mixture with another compound) | inactive | – |
| C=CCCCCCCCCCCCCCC | – | -0.0775% [at 11.8 µM] |
| O=C(CCBr)N1CCN(C(=O)CCBr)CC1 | inactive | – |
| CCOC(=O)COc1ccc2c(C)c(CCN(CC)CC)c(=O)oc2c1Cl | inactive | – |
| CC(C)(C)OC(=O)c1ccccc1C(=O)O | inactive | – |
| COc1cc(S(N)(=O)=O)cc(C(=O)O)c1OC | inactive | – |
| CC(=O)/C=C/C=C1/C2CCC(C2)C1(C)C (stereo not given) | inactive | – |
| CN(C)c1cc(NC(=O)CNC(C)(C)C)c(O)c2c1C[C@H]1C[C@H]3[C@H](N(C)C)C(=O)C(C(N)=O)=C(O)[C@@]3(O)C(=O)C1=C2O | inactive | – |
| Cc1ccc(NC(N)=O)cc1 | inactive | – |
| CC(C)C[P+](C)(CC(C)C)CC(C)C | inactive | – |
| CCCCN1C(=O)c2ccccc2C1=O | inactive | – |
| Cc1nc2ccc(Cl)cc2[nH]1 | inactive | – |
| CCCCOCCCC | inactive | – |

| SMILES | Potency | activation |
| --- | --- | --- |
| Cc1cc(O)c(Cl)cc1C | inactive | – |
| O=C1Nc2ccccc2C1=O | inactive | – |
| CC(C)(C)C(=O)CC(=O)C(C)(C)C | inactive | – |
| BrCCOc1ccccc1 | inactive | – |
| CCCCCCCCCCCC(C)=O | inactive | – |
| Cc1cc(N)no1 | inactive | – |
| CCN1CCN(C(=O)N[C@@H](C(=O)N[C@@H]2C(=O)N3[C@@H]2SC(C)(C)[C@H]3C(=O)O)c2ccccc2)C(=O)C1=O | inactive | – |
| CCN(CC)CC | inactive | – |
| CC/C=C\CCOC(=O)c1ccccc1 | inactive | – |
| CC(C)(O)CCCC1=CCC(C=O)CC1 (stereo not given) | inactive | – |
| CC(C)CC(=O)N[C@H](C(=O)N[C@H](C(=O)N[C@@H](CC(C)C)[C@@H](O)CC(=O)N[C@@H](C)C(=O)N[C@@H](CC(C)C)[C@@H](O)CC(=O)O)C(C)C)C(C)C (Isovaleryl-VV[Sta]A[Sta]-OH) | inactive | – |
| COc1cc(NS(=O)(=O)c2ccc(N)cc2)ncn1 | inactive | – |
| COc1ccc(Cl)cc1C | inactive | – |
| COc1cnc(NS(=O)(=O)c2ccc(N)cc2)nc1 | inactive | – |
| C[C@@H]1NC(=O)[C@@H](N)CNC(=O)[C@H](C2CCNC(N)=N2)NC(=O)/C(=C/NC(N)=O)NC(=O)[C@H](CNC(=O)C[C@@H](N)CCCN)NC1=O (stereo not given in full) | – | -0.265% [at 0.218 µM] |
| CCC(C)(C)C | inactive | – |
| CC(C)CC(O)Cc1ccccc1 (stereo not given) | inactive | – |
| O=C(O)Cc1ccccc1Oc1ccc(Cl)cc1Cl | inactive | – |
| COc1cc2nc(N3CCN(C(=O)C4CCCO4)CC3)nc(N)c2cc1OC (stereo not given) | inactive | – |
| CN(C)CCc1c[nH]c2ccc(C[C@H]3COC(=O)N3)cc12 | inactive | – |
